For 14 compounds, Potency and outcome results are on record in PubChem BioAssay (NCATS).

SMILES strings stand for the structures. Results filed as inconclusive are left out. Calls of active or inactive are those of the source. Unless noted, calls follow the shape of the dose curve; as a rule, active = well fitted curve in the direction sought with a large enough effect; inconclusive = small, poorly fitted or top-dose-only effect, or another doubt; inactive = no such curve, though single readings can be large; an effect the other way counts as inactive or inconclusive.

A short description of assay [1]: MultiTox-Fluor Cytotoxicity Assay - LYMP1-003 - Dead Cells (AID 961). Also: nearly all actives have a fitted effect of over 70% in size. The gist of the method:
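Dead-cell protease release, detected as bis-AAF-R110 fluorescence at 485/520 nm, was measured in LYMP1-003 cells after 16 h compound treatment at 37 C. AC50 values came from Hill-modeled qHTS curves normalized to DMSO (0%) and 15 uM tetraoctylammonium bromide (100%).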

Assay [2] is described as follows: MultiTox-Fluor Cytotoxicity Assay - LYMP1-003 - Live Cells (AID 962).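 Also: cells exposed to compound for 16 hours at 37 °C; cytotoxic hits lower the live-cell protease signal.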 The gist of the method: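 Human lymphoblastoid line LYMP1-003 in complete culture medium, treated 16 hr with titrated compounds. Viable cells quantified via cell-permeant GF-AFC substrate fluorescence; AC50 derived by Hill fitting.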
Assay [3] in a line: Cell Viability - LYMP1-003 - Assay at 24 hr (AID 963). The method in brief:
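The lymphoblastoid line was treated with titrated compounds for 24 hours, and viable cell number estimated from luciferase-based ATP luminescence.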

Assay [4] in a line: Cell Viability - LYMP1-003 - Assay at 40 hr (AID 964). Also: series mostly up to about 92 µM; nearly all actives have a fitted effect of over 60% in size. The gist of the method:
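Acute toxicity is scored as a concentration-dependent loss of intracellular ATP in LYMP1-003 cells (2500/well, complete medium) after 40 hr at 37 C, measured by CellTiter-Glo luminescence; AC50 values derive from standard Hill modelling.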

Assay [5] is described as follows: Cell Viability - LYMP2-003 (AID 965).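 Also: cells exposed to compounds for 24 h before reading; nearly all actives have a fitted effect of over 50% in size.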 The gist of the method: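 Human lymphoblastoid cells (2500/well) were pre-incubated 5 hr at 37 C, then exposed to compounds over a concentration range for 24 hr at 37 C. Intracellular ATP was read by CellTiter-Glo luminescence; AC50 came from Hill-equation fits.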
The nature of assay [6]: Cell Viability - LYMP2-004 (AID 966). Also: nearly all actives have a fitted effect of over 65% in size. The gist of the method: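 Viable-cell number estimated from ATP luminescence (CellTiter-Glo) in 2500 human lymphoblastoid cells/well after 24 hr at 37 C with compound. AC50 fitted to the standard Hill equation.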
The nature of assay [7]: Cell Viability - LYMP2-005 (AID 967). Also: series mostly up to about 92 µM. The gist of the method: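 CellTiter-Glo luminescence (cellular ATP) read-out; LYMP2-005 lymphoblastoid cells, 2500/well, 5 h pre-incubation, then 24 h compound exposure at 37 C in complete medium. Tetraoctylammonium bromide positive control; AC50 by standard Hill fit.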
The nature of assay [8]: Cell Viability - LYMP2-009 (AID 968). Also: series mostly up to about 92 µM; nearly all actives have a fitted effect of over 55% in size.
A short description of assay [9]: Cell Viability - LYMP2-011 (AID 969). Also: nearly all actives have a fitted effect of over 60% in size. The gist of the method: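 Cells seeded at 2500 per well rest 5 hr before compound addition, then incubate 24 hr at 37 C. CellTiter-Glo reagent is added for 30 min at room temperature before luminescence detection.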
Assay [10] is described as follows: Cell Viability - LYMP2-013 (AID 970). Also: series mostly up to about 92 µM; nearly all actives have a fitted effect of over 55% in size. The method in brief:
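In complete culture medium, human lymphoblastoid cells were dosed for 24 hr at 37 C, with tetraoctylammonium bromide (6.4pM to 92 uM) as positive control. Viability reflects luciferase-based ATP signal; AC50 derived from concentration-response curves.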

The nature of assay [11]: Cell Viability - LYMP2-015 (AID 971). Also: nearly all actives have a fitted effect of over 55% in size. The method in brief:
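AC50 values reflect Hill-model fits of ATP-based luminescence (CellTiter-Glo) from a human lymphoblastoid line, 2500 cells/well, treated 24 hr at 37 C.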

Assay [12] in a line: Cell Viability - LYMP2-017 (AID 972). Also: series mostly up to about 92 µM; nearly all actives have a fitted effect of over 55% in size. The gist of the method:
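In this qHTS format, lymphoblastoid cells in complete medium receive test compound for a day at 37 C before ATP content is quantified by luciferase luminescence. Reported AC50 figures come from standard Hill-equation curve fitting.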

Assay [13] is described as follows: Cell Viability - LYMP2-019 (AID 973). Also: nearly all actives have a fitted effect of over 55% in size. The gist of the method: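 AC50 values come from Hill-equation modelling of qHTS concentration-response curves, where viability is measured as luciferase-based ATP luminescence in the lymphoblastoid line after 24 hr compound exposure in complete culture medium.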
The nature of assay [14]: Cell Viability - LYMP2-021 (AID 974). The method in brief: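 In qHTS format, compounds are tested against 2500 lymphoblastoid cells per well for 24 h; viable cell number is inferred from ATP-driven luciferase light, and Hill-equation fitting yields AC50 values.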
A short description of assay [15]: Cell Viability - LYMP2-023 (AID 975). The gist of the method:
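In this qHTS, ATP-based luciferase luminescence (CellTiter-Glo) is quantified in human lymphoblastoid cells after 24 hr compound treatment at 37 C; tetraoctylammonium bromide serves as positive control. Concentration-response curves are Hill-fitted to give AC50.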

Assay [16] in a line: Cell Viability - LYMP2-025 (AID 976). Also: series mostly up to about 92 µM. The method in brief: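 Luminescent ATP readout after 24 hr treatment of a human lymphoblastoid line (LYMP2-025, 2500 cells/well, 37 C). Reagent developed 30 min at room temperature; AC50 fitted with the Hill equation.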
The target of assay [17] is Pyruvate kinase PKM (Homo sapiens) (UniProt P14618). Briefly: qHTS Assay for Activators of Human Muscle Pyruvate Kinase (AID 954; active = well fitted curve in the direction sought with a large enough effect, not every such curve was filed as active). The method in brief:
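ATP production by PKM2 detected via luciferase luminescence after 1 h room-temperature reaction (0.1 nM enzyme, PEP at Km 0.5 mM, ADP 0.1 mM, pH 7.2 imidazole buffer). Inhibition scaled to no-enzyme control; activation referenced to 0.3 nM enzyme wells.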

Assay [18] deals with Pyruvate kinase (Leishmania mexicana) (UniProt Q27686). Put plainly: qHTS Validation Assay for Activators of Leishmania Mexicana Pyruvate Kinase (AID 959). The gist of the method: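 Purified LmPYK (E451W mutant, 0.2 nM) was incubated 1 h at room temperature with 0.5 mM PEP and 0.1 mM ADP in 50 mM imidazole pH 7.2, 50 mM KCl, 7 mM MgCl2; ATP formed was read by PKLight luminescence, normalized to DMSO wells.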
Pyruvate kinase (Leishmania mexicana), sequence (Q27686 2-499 E452W): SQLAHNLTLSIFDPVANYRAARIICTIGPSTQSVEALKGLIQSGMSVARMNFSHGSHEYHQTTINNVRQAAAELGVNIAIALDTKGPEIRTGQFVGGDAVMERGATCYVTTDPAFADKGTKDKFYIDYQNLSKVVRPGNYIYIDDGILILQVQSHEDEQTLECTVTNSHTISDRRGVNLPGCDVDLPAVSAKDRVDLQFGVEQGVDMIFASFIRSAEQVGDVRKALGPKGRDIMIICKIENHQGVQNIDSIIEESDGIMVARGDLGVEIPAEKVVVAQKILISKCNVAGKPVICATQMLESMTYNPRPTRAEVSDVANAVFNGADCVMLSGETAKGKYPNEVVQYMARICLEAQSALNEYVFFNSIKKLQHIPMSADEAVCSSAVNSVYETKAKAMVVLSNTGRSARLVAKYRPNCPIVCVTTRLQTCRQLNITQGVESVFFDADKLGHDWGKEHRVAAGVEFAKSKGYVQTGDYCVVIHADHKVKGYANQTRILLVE
A general note: In qHTS, concentration-response curves come from the screen itself.

A short description of assay [19]: MultiTox-Fluor Cytotoxicity Assay - LYMP1-002 - Dead Cells (AID 960). Also: nearly all actives have a fitted effect of over 60% in size. The gist of the method:
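Concentration-dependent increases in membrane-leaked protease activity are quantified in LYMP1-002 cells after 16 hr treatment; values are normalized against DMSO and tetraoctylammonium bromide (15 uM) controls and AC50 derived by Hill modeling.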

For assay [20], the target named is Pyruvate kinase PKM (Homo sapiens) (UniProt P14618). Put plainly: qHTS Assay for Inhibitors of Human Muscle Pyruvate Kinase (AID 958). The conditions noted are these: purified human PKM enzyme activity. The gist of the method:
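PKM2, human, >95% pure, 0.1 nM; PEP 0.5 mM (Km), ADP 0.1 mM; 50 mM imidazole pH 7.2, 50 mM KCl, 0.01% Tween 20, 0.05% BSA; 1 h RT; luciferase luminescence readout.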

Pyruvate kinase PKM (Homo sapiens), sequence (P14618 whole entry, looked up): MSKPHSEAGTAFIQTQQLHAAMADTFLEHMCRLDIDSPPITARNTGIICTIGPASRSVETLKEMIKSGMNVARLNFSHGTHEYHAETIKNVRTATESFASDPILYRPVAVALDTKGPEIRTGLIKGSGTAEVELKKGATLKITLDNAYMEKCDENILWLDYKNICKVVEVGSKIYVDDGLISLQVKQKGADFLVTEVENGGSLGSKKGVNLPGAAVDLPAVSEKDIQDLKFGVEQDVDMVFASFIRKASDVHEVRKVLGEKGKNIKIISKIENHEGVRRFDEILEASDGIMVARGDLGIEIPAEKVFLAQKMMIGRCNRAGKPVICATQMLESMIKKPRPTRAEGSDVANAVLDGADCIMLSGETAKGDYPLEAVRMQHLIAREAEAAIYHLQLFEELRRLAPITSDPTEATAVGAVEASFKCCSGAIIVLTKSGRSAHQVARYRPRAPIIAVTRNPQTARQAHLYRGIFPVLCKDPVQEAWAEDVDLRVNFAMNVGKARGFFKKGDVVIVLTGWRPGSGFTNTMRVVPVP

For the compound `CCCCC(CC)COC(=O)C(C#N)=C(c1ccccc1)c1ccccc1` (centres undefined), the Potency result in assay [1], in assay [2], in assay [3], in assay [4], in [5] and in [6] was “inactive” in each case. For the same compound, the Potency result in assay [7], in [8], in assay [9], in assay [10], in [11] and in [12] was “inactive” each time. Moreover, the Potency entry in assay [13], in [14], in [15] and in assay [16] was “inactive” each time.
For `O=C1c2ccccc2-c2n[nH]c3cccc1c23`, in assay [17], the compound was classed as inactive.
Turning to `O=c1c(O)c(-c2cc(O)c(O)c(O)c2)oc2cc(O)cc(O)c12`, the compound was classed as inactive in [17]. For the same compound, in [18], the Potency was 2 µM (active).
Turning to `COc1ccccc1N1CCN(CCN(C(=O)C2CCCCC2)c2ccccn2)CC1`, in assay [17], the compound was classed as inactive.
With `O=C(O)c1cccnc1Nc1cccc(C(F)(F)F)c1`, in [17], the compound was called inactive.
As to `CS(=O)(=O)OCCCCOS(C)(=O)=O`, the compound was classed as inactive in assay [19]. The Potency result in assay [1], in [2], in assay [3], in assay [4], in assay [5] and in assay [6] was “inactive” throughout. In addition, the Potency entry in assay [7], in assay [8], in assay [9], in assay [10], in [11] and in assay [12] was “inactive” in each case. The Potency result in assay [13], in assay [14], in [15] and in assay [16] was “inactive” each time.
Consider `c1ccc2[nH]c(-c3cscn3)nc2c1`, for which the result in assay [19] was inactive. The Potency entry in assay [1], in assay [2], in [3], in [4], in assay [5] and in assay [6] was “inactive” throughout. In addition, the Potency result in assay [7], in [8], in assay [9], in assay [10], in assay [11] and in assay [12] was “inactive” in each case. Moreover, the Potency entry in assay [13], in assay [14], in [15] and in [16] was “inactive” throughout.
Consider `CCN(CC)C(=S)SSC(=S)N(CC)CC`, for which the call in assay [17] was inactive.
For the compound `CCCc1cc(=O)[nH]c(=S)[nH]1`, the result in [19] was inactive. Besides, the Potency entry in assay [1], in assay [2], in assay [3], in assay [4], in assay [5] and in assay [6] was “inactive” each time. The Potency result in assay [7], in assay [8], in assay [9], in [10], in assay [11] and in [12] was “inactive” in each case. The Potency result in [13], in [14], in [15] and in [16] was “inactive” each time.
Turning to `CC(=O)Nc1ccc(O)cc1`, in [19], the result was inactive. Besides, the Potency result in [1], in assay [2], in assay [3], in [4], in assay [5] and in assay [6] was “inactive” each time. The Potency result in [7], in assay [8], in assay [9], in assay [10], in [11] and in assay [12] was “inactive” in each case. Further, the Potency entry in assay [13], in assay [14], in assay [15] and in assay [16] was “inactive” each time.
`Cc1cccc(C#Cc2ccccc2)n1`: the compound was classed as inactive in assay [17]. For the same compound, in assay [20], the Potency was 25.1 µM (active). Besides, the Potency result in assay [18] was “inactive”.
Regarding `Cc1cc(O)c2c(c1)C(=O)c1cc(O)cc(O)c1C2=O`, the call in [17] and in [19] was inactive. The Potency entry in assay [1], in [2], in assay [3], in [4], in assay [5] and in [6] was “inactive” in each case. In addition, the Potency entry in assay [7], in assay [9], in assay [11] and in assay [16] was “inactive” in each case.
As to `Cc1ccc(C)c(OCCCC(C)(C)C(=O)O)c1`, the compound was called inactive in assay [19]. Also, the Potency result in [1], in assay [2], in assay [3], in assay [4], in assay [5] and in assay [6] was “inactive” each time. For the same compound, the Potency entry in assay [7], in [8], in [9], in assay [10], in assay [11] and in assay [12] was “inactive” in each case. Moreover, the Potency entry in assay [13], in assay [14], in assay [15] and in [16] was “inactive” throughout.
As to `O=c1c(O)c(-c2ccc(O)cc2O)oc2cc(O)cc(O)c12`, in assay [17], the outcome was inactive. The Potency in assay [18] was 20 µM (active).
